# Laboratory results from PubChem BioAssay (NCATS).
# Values joined by “and” are separate entries in the source; they are usually repeats but may differ in a detail not shown here. Identical values can stand only once. Results filed as inconclusive are left out. Some structures have more than one record in an assay (separate samples or runs), and their calls can disagree. Active and inactive are the calls of the source. Unless noted, calls come from the whole dose curve; as a rule, active = well fitted curve in either direction with a large enough effect (not every such curve was filed as active); inconclusive = small, poorly fitted or top-dose-only effect, or another doubt; inactive = flat fitted curve, though single readings scatter.
# Experiments:
# [1] = AP1 Signaling Pathway (AID 357); conditions: ME-180 (cervical carcinoma) AP-1-bla reporter, EGF-induced, beta-lactamase ratio, 5 h; at 38 µM (top of the series) unless noted;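 note: ME-180 reporter cells stimulated with EGF at its EC50 level; % is set by controls: 0 for no effect and ±100 for the full control effect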
# Procedure, shortened: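 AP-1-bla ME-180 cells, Opti-MEM + 0.5% dialyzed FBS, plated overnight 37 °C. Cpd titration + EC50 EGF, 5 h 37 °C. CCF4 2.5 h RT; ex 405, em 460/530 ratio → %activity, AC50.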
# [2] = biological target: Cytochrome P450 1A2 (Homo sapiens) (UniProt P05177); test: p450-cyp1a2 (AID 410; calls by dose curve; note: potency is the fitted concentration of half-maximal effect;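 for activity change, negative = inhibition: -100% = full effect of reference inhibitor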)
# Procedure, shortened: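 20nM CYP1A2 with 100uM Luciferin-ME (at Km) in 100mM KPO4; compound preincubated 10 min, NADPH regeneration added, 60 min at room temperature. Luciferin quantified by luminescence after detection reagent; normalized to 57 uM furafylline.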
# [3] = NFAT Signaling Pathway (AID 444); conditions: Jurkat NFAT-bla M1, carbachol, beta-lactamase ratio, 5 h; at 38 µM (top of the series) unless noted;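 note: carbachol stimulus at about its EC50 of 1 µM final; % is set by controls: 0 for no effect and ±100 for the full control effect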
# Procedure, shortened: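 Jurkat cells carrying an NFAT-driven β-lactamase reporter and co-transfected muscarinic M1 receptor were treated with compound plus carbachol (1 uM final, an EC50 level) for 5 h at 37 °C. CCF4 loading followed for 1 h at RT; 460/530 nm ratio gave %activity.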
# [4] = biological target: Lysosomal acid glucosylceramidase (Homo sapiens) (UniProt P04062); test: Glucocerebrosidase-p2 (AID 348; in the data active = potency below about 10 µM; note: potency is the fitted concentration of half-maximal effect); conditions: purified GBA, blue fluorogenic substrate, 40 min
# Procedure, shortened: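 Compounds titrated from 0.6 nM upwards against 0.2 nM enzyme in pH 5.9 citric acid/KH2PO4, taurocholate, tween-20; blue fluorogenic substrate 80 uM, 40 min room temperature, stopped and read Ex 365/Em 440 for AC50.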
# Sequence of Cytochrome P450 1A2 (Homo sapiens) (P05177 whole entry, looked up): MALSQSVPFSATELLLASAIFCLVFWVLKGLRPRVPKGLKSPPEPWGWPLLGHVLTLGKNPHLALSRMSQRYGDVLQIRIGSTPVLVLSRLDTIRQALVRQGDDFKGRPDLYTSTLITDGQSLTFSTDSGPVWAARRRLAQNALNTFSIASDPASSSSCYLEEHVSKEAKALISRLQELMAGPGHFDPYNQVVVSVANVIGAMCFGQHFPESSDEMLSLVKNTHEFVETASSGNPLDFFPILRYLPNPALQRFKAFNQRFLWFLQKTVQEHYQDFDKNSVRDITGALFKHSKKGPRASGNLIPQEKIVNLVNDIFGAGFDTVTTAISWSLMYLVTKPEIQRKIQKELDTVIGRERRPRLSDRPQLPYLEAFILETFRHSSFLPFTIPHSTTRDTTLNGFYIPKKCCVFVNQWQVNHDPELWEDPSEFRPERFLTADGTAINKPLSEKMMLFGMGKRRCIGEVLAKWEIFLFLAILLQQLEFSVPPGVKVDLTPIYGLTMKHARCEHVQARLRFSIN
# Sequence of Lysosomal acid glucosylceramidase (Homo sapiens) (P04062 whole entry, looked up): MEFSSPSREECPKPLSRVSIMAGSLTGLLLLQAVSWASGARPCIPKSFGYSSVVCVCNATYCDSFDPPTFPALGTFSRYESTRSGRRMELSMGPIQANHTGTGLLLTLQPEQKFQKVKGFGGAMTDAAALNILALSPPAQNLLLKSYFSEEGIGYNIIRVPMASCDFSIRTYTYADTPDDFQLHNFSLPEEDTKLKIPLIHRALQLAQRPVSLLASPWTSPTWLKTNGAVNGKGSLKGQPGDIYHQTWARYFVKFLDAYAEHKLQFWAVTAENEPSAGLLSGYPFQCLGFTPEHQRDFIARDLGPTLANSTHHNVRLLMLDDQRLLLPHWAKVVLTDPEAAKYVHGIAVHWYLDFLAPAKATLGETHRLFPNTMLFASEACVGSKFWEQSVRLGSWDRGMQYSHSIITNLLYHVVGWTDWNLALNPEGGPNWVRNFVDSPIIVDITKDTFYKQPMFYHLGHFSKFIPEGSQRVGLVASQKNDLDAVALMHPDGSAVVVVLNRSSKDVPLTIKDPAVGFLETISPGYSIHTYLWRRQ
Compound,"activity change, negative = inhibition [1]",Potency [2],"activity change, negative = inhibition [3]",Potency [4]
CCN1C(=O)C=CC1=O,-2.69% (inactive),inactive,4.62% (inactive),
O=c1[nH]c(=S)[nH]c(-c2ccccc2)c1Cc1c(O)ccc2ccccc12,-11.2% [at 7.69 µM] (inactive),1 µM (active),15.8% [at 7.69 µM] (inactive),> 11.4 µM (inactive)
CC(C)(CO)Cc1cc(C(C)(C)C)c(O)c(C(C)(C)C)c1,4.82% (inactive),31.6 µM (active) and 25.1 µM (active),-10.6% (inactive),
NC(N)=NC(N)=Nc1cccc(Cl)c1,-8.78% (inactive),inactive,7.69% (inactive),
CCCCCCCCCCCCCCSCC(=O)O,-3.84% (inactive),,,
O=C(O)c1ccccc1Nc1ccccc1,4.51% (inactive),15.8 µM (active),6% (inactive),
NC(=Nc1ccccc1)NC(=O)c1nc(Cl)c(N)nc1N,-5.68% (inactive),12.6 µM (active),21.6% (inactive),
CCCc1c(OCCCOc2ccc(OCC(=O)O)cc2)ccc(C(C)=O)c1O,-9.01% (inactive),31.6 µM (active),-26.4% (inactive),
CCCOC(=O)c1c(-c2ccccc2)nc(CC)c(C(=O)SCC)c1CCC,2.66% (inactive),10 µM (active),,
CCCCCCCCCCC/C=C\C(C)(C)/C=C\CCCC(=O)O,-13.8% (inactive),39.8 µM (active),,
Nc1ccc2c3c(cccc13)C(=O)NC2=O,-5.58% (inactive),1 µM (active),,
O=c1onc2n1-c1cc(Br)ccc1OC2,1.26% (inactive),0.794 µM (active),3.41% (inactive),
c1ccc2nc(C3=NCCN3)ccc2c1,-2.57% (inactive),5.01 µM (active) and 794 nM (active),-13% (inactive),
CCCn1c(=O)c2c(ncn2C)n(CCC)c1=O,2.31% (inactive),7.94 µM (active),0.366% (inactive),
COCc1nc2c([nH]1)c(=O)n(C)c(=O)n2CC(C)C,1.03% (inactive),12.6 µM (active),9.41% (inactive),
O=C(O)C1=CC(=C(c2ccc(O)c(C(=O)O)c2)c2ccc(O)c(C(=O)O)c2)C=CC1=O,-18.9% (inactive),10 µM (active),1.98% (inactive),
C[C@](Cc1ccc(O)c(O)c1)(NN)C(=O)O,-13.3% (inactive),31.6 µM (active),8.6% (inactive),
COc1ccc(CCN(C)CCc2ccc(OC)c(OC)c2)cc1OC,10.7% (inactive),inactive,-20.2% (inactive),
N[C@H](C(=O)O)c1cc(O)cc(O)c1,7.53% (inactive),inactive and 31.6 µM (active),-1.35% (inactive),
Nc1ccc(N2C(=O)c3ccccc3C2=O)c(Cl)c1,-5.66% (inactive),inactive,7.18% (inactive),
Nc1nc2ccc(Cl)cc2c2nc(-c3ccco3)nn12,-6.92% (inactive),631 nM (active) and 63.1 nM (active),19.6% (inactive),
CCN(CC)CCCCCCCCOC(=O)c1cc(OC)c(OC)c(OC)c1,20.2% (inactive),inactive,-83.6% (active),
Cc1nc2c(OCc3ccccc3)cccn2c1CC#N,-13% (inactive),2 µM (active) and 398 nM (active),4.14% (inactive),
Cn1c(=O)[nH]c2ncn(C)c2c1=O,0.808% (inactive),inactive,-1.89% (inactive),

Compound,"activity change, negative = inhibition [1]",Potency [2],"activity change, negative = inhibition [3]",Potency [4]
O=S(=O)(c1cccc2c(Cl)cccc12)N1CCCNCC1,-0.881% (inactive),15.8 µM (active),3.5% (inactive),
CCn1c(=O)[nH]c2cc(Cl)c(Cl)cc21,0.191% (inactive),1.26 µM (active) and 251 nM (active),-27.1% (inactive),
O=[N+]([O-])c1cccc2c(Br)[nH]nc12,1.06% (inactive),794 nM (active) and 126 nM (active),-9.63% (inactive),
O=c1ccc2c(OCCCCc3ccccc3)c3ccoc3cc2o1,-12.4% (inactive),0.501 µM (active),-20.3% (inactive),
CN1CCN(c2nc3cc(C(F)(F)F)ccc3n3cccc23)CC1,-17.4% (inactive),200 nM (active) and 39.8 nM (active),28.4% (inactive),
COc1cc(CC(=O)O)ccc1O,8.32% (inactive),inactive,6.22% (inactive),
COc1ccccc1N1CCN(CCCCNC(=O)c2ccc3ccccc3c2)CC1,1.71% (inactive),20 µM (active) and inactive,-13.3% (inactive),
NC(=O)CNCCC(c1ccccc1)c1ccccc1,-7.75% (inactive),inactive,1.39% (inactive),
NCCS(=O)O,7.28% (inactive),inactive,3.37% (inactive),
CCC(=O)N1CCN(C(=O)c2ccccc2)CC1,-5.7% (inactive),inactive,3.73% (inactive),
O=C(O)C1=CCCNC1,-0.308% (inactive),inactive,3.92% (inactive),
COc1ccc2c(c1)c(CC(=O)O)c(C)n2Cc1ccc(Cl)cc1,-18.2% (inactive),31.6 µM (active),-4.65% (inactive),
CN[C@H](CC(=O)O)C(=O)O,-0.55% (inactive),inactive,0.454% (inactive),
Cc1cccc(C(=O)NCN2CCN(c3ccccc3C#N)CC2)c1,-12.1% (inactive),15.8 µM (active) and 20 µM (active),-27.4% (inactive),
CC(N)=O,9.17% (inactive),inactive,-6.62% (inactive),
CCCCCCCCCCCCCCC[C@H](O)[C@H](N)CO,5.73% (inactive),inactive,0.212% (inactive),
NC(N)=NC(N)=Nc1ccccc1,-6.28% (inactive),inactive and 31.6 µM (active),7.27% (inactive),
CC(=O)N[C@@H](Cc1c[nH]c2ccccc12)C(=O)OCc1cc(C(F)(F)F)cc(C(F)(F)F)c1,10.1% (inactive),31.6 µM (active),19.5% (inactive),
O=c1[nH]c2ccccc2c2ccccc12,-9.69% (inactive),0.251 µM (active),8.86% (inactive),
N#CC(C#N)=C(N)/C(C#N)=C/c1ccc(O)cc1,-3.7% (inactive),3.98 µM (active),3.6% (inactive),
COc1ccc2c(c1)c(CC(=O)O)c(C)n2C(=O)c1ccccc1,1.55% (inactive),12.6 µM (active),-0.217% (inactive),
N=C(N)SCCN,3.17% (inactive),inactive and 31.6 µM (active),-0.506% (inactive),
Cc1nc(N=Nc2ccc(C(=O)O)cc2)c(COP(=O)(O)O)c(C=O)c1O,-5.94% (inactive),inactive,7.15% (inactive),
Nn1nnc2ccccc21,1.19% (inactive),12.6 µM (active),4.59% (inactive),

Compound,"activity change, negative = inhibition [1]",Potency [2],"activity change, negative = inhibition [3]",Potency [4]
NOCC(=O)O,12.3% (inactive),inactive,-5.75% (inactive),
O=c1[nH]c2cc(Cl)ccc2c(O)c1-c1ccc(Oc2ccccc2)cc1,3.01% (inactive),,-0.707% (inactive),
O=C1Cc2c([nH]c3ccc(Br)cc23)-c2ccccc2N1,-104% (active),1.26 µM (active) and 158 nM (active),-74.4% (active),
N#Cc1cc2nc(O)c(O)nc2cc1[N+](=O)[O-],-1.83% (inactive),inactive and 39.8 µM (active),10.2% (inactive),
COc1ccccc1N1CCN(CCN(C(=O)c2ccc(F)cc2)c2ccccn2)CC1,1.26% (inactive),,-0.748% (inactive),
Oc1ccc(Cn2cc[nH]c2=S)cc1,-3.65% (inactive),,3.63% (inactive),
O=C(O)Cc1c[nH]c2ccc(O)cc12,21.9% (inactive),,6.87% (inactive),
C[N+](C)(C)CC=O,3.33% (inactive),,-6.7% (inactive),
S=C(S)N1CCCC1,12.8% (inactive),,-9.46% (inactive),
C=CCn1c(=O)c2c(nc(-c3ccc(S(=O)(=O)O)cc3)n2C)n(C)c1=O,7.93% (inactive),,-1.07% (inactive),
C[C@H](NC(=O)/C(C#N)=C/c1ccc(O)c(O)c1)c1ccccc1,-18.9% (inactive) and -19.7% (inactive),,-20.6% (inactive) and -13.5% (inactive),
CC(=O)NNC(=O)N1Cc2ccccc2Oc2ccc(Cl)cc21,-8.52% (inactive),,13.5% (inactive),
O=c1[nH]c(=O)c2nc3ccccc3nc2[nH]1,-6.22% (inactive),,0.27% (inactive),
O=c1[nH]ccc2c(O)cccc12,-7.94% (inactive),,-6.89% (inactive),
Cc1cc2c(cc1Cl)N(C(=O)Nc1ccnc3ccccc13)CC2,-29.6% (inactive),,4.5% (inactive),
C=CC[C@H](N)C(=O)O,12.7% (inactive),,2.66% (inactive),
Cn1c(=O)c2[nH]c(-c3ccc(S(=O)(=O)O)cc3)nc2n(C)c1=O,8.6% (inactive),inactive,8.07% (inactive),
COc1cc(CNC(=O)CCCCCCC(C)C)ccc1O,-1.77% (inactive),,7.5% (inactive),
CC(C)Cn1c(=O)n(C)c(=O)c2[nH]cnc21,0.858% (inactive),,-7.31% (inactive),
Nc1nc2[nH]c(=O)cnc2c(=O)[nH]1,6.93% (inactive),inactive,-5.45% (inactive),
NC(N)=[N+]1CCc2ccccc2C1,-5.39% (inactive),,1.51% (inactive),
NC/C=C\C(=O)O,2.58% (inactive) and 1.13% (inactive),,4.38% (inactive) and -3.77% (inactive),
